# Measured values taken from PubChem BioAssay.
# The source made the active and inactive calls.
# Tests used:
# [1] = target: Albumin (Bos taurus) (UniProt P02769); test: bovine serum albumin binders on microarray, profiling panel, artefact control for SMM control protein annotation, biochemical, small-molecule microarray, Alexa647 label, 635/667 nm fluorescence (AID 1118); conditions: BSA-A647 binding, fluorescence 635 nm, higher = more signal;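 note: score merges 667 nm emission intensity and signal-to-noise per printed compound spot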
# Sequence of Albumin (Bos taurus) (P02769 whole entry, looked up): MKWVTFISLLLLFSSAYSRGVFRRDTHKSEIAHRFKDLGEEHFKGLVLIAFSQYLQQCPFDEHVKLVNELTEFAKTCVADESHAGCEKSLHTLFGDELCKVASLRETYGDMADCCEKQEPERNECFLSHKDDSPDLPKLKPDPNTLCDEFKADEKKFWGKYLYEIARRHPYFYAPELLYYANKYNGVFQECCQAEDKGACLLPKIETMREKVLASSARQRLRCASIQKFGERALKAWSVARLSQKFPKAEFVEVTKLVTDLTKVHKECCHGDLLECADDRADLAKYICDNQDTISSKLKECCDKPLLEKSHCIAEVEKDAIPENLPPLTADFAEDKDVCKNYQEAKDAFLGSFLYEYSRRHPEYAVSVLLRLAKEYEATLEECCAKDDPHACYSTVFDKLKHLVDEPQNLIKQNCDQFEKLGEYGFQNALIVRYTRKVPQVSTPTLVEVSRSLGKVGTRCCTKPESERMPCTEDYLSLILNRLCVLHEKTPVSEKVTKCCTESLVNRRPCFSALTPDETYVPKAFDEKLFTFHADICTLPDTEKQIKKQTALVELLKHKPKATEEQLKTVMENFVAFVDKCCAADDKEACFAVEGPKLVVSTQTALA
# [2] = small-molecule microarray binders of probe aXIP, primary screen, biochemical, NeuroSMM set, 635/667 nm fluorescence (AID 1119); conditions: higher = more signal, called active from +8 up or from −8 down;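 note: probe is the protein aXip251-270 applied at 1 µg/mL to compound-printed slides; binding of probe to printed compounds measured as 667 nm fluorescence plus signal to noise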
# [3] = small-molecule binders of probe aNOTCH3, primary screen, biochemical, small-molecule microarray, 635/667 nm fluorescence (AID 1120); conditions: higher = more signal;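 note: probe is a biotin-tagged antibody raised against NOTCH3 rather than NOTCH3 protein; score merges spot fluorescence near 667 nm with spot signal to noise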
# [4] = small-molecule binders of probe aNOTCH2, primary screen, biochemical, small-molecule microarray, 635/667 nm fluorescence (AID 1121); conditions: higher = more signal;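 note: score merges feature fluorescence read at 667 nm with its signal to noise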
# [5] = target: Carbonic anhydrase 2 (Homo sapiens) (UniProt P00918); test: CAII small-molecule binders, profiling panel, biochemical, small-molecule microarray, Alexa647-labelled CAII (AID 1122); conditions: CAII-A647 binding fluorescence, higher = more signal
# [6] = COS7 lysate on small-molecule microarray, probe aHis, 635 nm (AID 1123); conditions: COS7 cell lysate, fluorescence, higher = more signal;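 note: z-score combines 667nm fluorescence intensity with signal-to-noise per printed compound spot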
# [7] = compound binding in COS7 lysate, probe aLAP1, primary screen, cell lysate, small-molecule microarray (AID 1124); conditions: probe aLAP1, fluorescence, higher = more signal;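 note: lysate comes from COS7 cells expressing LAP1 and is applied at 0.3 µg/mL; score merges spot fluorescence near 667 nm with signal-to-noise over triplicate slides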
# [8] = system: Sam68 (KHDRBS1); test: Sam68 small-molecule binders, primary screen, biochemical, small-molecule microarray, 635 nm fluorescence (AID 1125); conditions: small-molecule microarray binding, higher = more signal;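 note: score merges 667 nm channel intensity with signal to noise over triplicate slides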
# [9] = system: Chordin-like protein 2 (CHRDL2); test: CHRDL2 small-molecule binders, primary screen, biochemical, small-molecule microarray, 635 nm fluorescence (AID 1126); conditions: small-molecule microarray binding, fluorescence 635 nm; higher = more signal;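 note: printed compound slides probed with Chrdl2 protein at 4 µg/mL for 1 h at 4 C; score merges 667 nm emission intensity with signal to noise over three replicate slides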
# [10] = target: Concanavalin-A (Canavalia ensiformis) (UniProt P02866); test: ConA small-molecule binders, primary screen, artefact control for SMM control protein annotation, biochemical, small-molecule microarray, Alexa647 label, 635 nm (AID 1127); conditions: ConA-A647 binding fluorescence, higher = more signal;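 note: z combines 667 nm emission intensity with signal-to-noise across three replicate slides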
# Sequence of Concanavalin-A (Canavalia ensiformis) (P02866 whole entry, looked up): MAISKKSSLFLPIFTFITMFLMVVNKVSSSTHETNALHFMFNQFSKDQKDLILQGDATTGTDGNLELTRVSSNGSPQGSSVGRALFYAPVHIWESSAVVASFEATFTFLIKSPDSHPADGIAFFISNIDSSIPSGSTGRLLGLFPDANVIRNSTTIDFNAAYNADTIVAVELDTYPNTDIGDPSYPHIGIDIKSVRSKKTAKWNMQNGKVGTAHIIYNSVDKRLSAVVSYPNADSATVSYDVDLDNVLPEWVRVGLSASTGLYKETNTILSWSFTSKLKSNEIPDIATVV
# [11] = anti-His antibody binders, primary screen, artefact control for SMM control protein annotation, biochemical, small-molecule microarray, 635 nm fluorescence (AID 1128); conditions: anti-His Alexa647 antibody binding, higher = more signal;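 note: score merges feature fluorescence with signal-to-noise for each printed compound spot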
# [12] = system: Human papillomavirus type 1a E7 protein (residues 1-88); test: HPV1a E7 small-molecule binders, primary screen, biochemical, small-molecule microarray, residues 1-88, 635 nm (AID 1129); conditions: small-molecule microarray binding, fluorescence 635 nm; higher = more signal
# [13] = target: Focal adhesion kinase 1 (Homo sapiens) (UniProt Q05397); test: small-molecule microarray binders of FAK, primary screen, biochemical, 635/667 nm fluorescence, BSA, DTT (AID 1130); conditions: PTK2 binding, 635 nm fluorescence, higher = more signal;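 note: composite of spot emission at 667 nm and signal to noise over triplicate slides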
# Sequence of Focal adhesion kinase 1 (Homo sapiens) (Q05397 whole entry, looked up): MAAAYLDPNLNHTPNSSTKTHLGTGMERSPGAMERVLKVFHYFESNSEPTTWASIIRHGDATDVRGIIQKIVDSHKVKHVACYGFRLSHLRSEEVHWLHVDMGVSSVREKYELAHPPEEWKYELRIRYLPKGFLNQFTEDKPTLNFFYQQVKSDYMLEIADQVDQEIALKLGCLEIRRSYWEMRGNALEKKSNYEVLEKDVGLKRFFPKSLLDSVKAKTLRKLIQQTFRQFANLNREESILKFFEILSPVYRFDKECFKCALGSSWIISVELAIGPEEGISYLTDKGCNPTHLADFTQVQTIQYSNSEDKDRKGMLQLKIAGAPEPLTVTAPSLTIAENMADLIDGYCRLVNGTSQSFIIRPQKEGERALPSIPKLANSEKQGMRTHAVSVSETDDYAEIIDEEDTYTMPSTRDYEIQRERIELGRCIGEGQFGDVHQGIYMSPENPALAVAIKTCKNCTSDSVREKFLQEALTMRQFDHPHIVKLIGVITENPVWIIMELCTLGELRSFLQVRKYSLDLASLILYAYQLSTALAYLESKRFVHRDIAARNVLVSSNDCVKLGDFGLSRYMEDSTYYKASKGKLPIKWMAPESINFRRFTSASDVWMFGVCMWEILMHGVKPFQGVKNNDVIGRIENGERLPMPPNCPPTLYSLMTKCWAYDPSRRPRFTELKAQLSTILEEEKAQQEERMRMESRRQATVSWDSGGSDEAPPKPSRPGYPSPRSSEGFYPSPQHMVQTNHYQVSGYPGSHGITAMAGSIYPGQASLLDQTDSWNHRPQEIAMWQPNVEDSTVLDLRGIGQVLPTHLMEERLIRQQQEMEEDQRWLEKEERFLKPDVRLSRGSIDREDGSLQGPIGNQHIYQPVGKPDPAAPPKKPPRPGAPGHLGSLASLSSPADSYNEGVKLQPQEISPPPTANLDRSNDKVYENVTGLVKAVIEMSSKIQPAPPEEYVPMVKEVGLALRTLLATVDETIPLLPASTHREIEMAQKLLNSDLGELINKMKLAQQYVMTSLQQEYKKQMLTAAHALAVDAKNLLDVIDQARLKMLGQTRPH
# [14] = system: Fibrinogen (Alexa647-labelled); test: fibrinogen binders on compound microarrays, profiling panel, artefact control for SMM control-protein annotation, biochemical, small-molecule microarray, 635/667 nm fluorescence (AID 1131); conditions: fibrinogen-A647 binding fluorescence, higher = more signal;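 note: z-score merges 667 nm fluorescence with per-spot signal-to-noise over triplicate slides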
# [15] = target: Follistatin (Homo sapiens) (UniProt P19883); test: follistatin binders on small-molecule microarrays, primary screen, biochemical, small-molecule microarray, 635/667 nm fluorescence (AID 1132); conditions: FST binding, 635 nm fluorescence, higher = more signal
# Sequence of Follistatin (Homo sapiens) (P19883 whole entry, looked up): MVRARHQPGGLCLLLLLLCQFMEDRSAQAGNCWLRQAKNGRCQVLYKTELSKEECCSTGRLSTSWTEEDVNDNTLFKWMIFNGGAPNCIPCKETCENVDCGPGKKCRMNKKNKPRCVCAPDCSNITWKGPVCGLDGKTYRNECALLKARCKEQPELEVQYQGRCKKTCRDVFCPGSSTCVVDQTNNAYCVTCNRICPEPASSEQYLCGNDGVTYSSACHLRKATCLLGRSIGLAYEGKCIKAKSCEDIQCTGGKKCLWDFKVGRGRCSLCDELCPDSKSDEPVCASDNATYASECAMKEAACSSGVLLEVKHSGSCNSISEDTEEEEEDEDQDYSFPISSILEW
# [16] = target: Fibroblast growth factor 2 (Homo sapiens) (UniProt P09038); test: FGF2 binders on small-molecule microarrays, primary screen, biochemical, small-molecule microarray, 635/667 nm fluorescence (AID 1133); conditions: small-molecule microarray binding, FGF2, fluorescence 635/667; higher = more signal
# Sequence of Fibroblast growth factor 2 (Homo sapiens) (P09038 whole entry, looked up): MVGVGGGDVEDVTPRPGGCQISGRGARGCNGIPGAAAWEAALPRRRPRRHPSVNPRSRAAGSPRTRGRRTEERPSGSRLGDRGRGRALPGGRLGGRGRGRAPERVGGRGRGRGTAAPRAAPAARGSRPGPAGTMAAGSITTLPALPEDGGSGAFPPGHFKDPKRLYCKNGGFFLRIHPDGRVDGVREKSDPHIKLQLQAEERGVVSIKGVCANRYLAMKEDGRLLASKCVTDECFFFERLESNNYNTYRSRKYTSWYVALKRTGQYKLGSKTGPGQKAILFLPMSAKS
# [17] = mitochondrial membrane potential change in A549 cells, profiling panel, cell-based, JC-1 fluorescence, basal, 24 h, 100 nL (AID 1138); conditions: higher = more signal;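 note: A549 lung adenocarcinoma cells under basal conditions with no added stimulus; test concentration not given here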
# [18] = system: Lefty1; test: Lefty1 binders on small-molecule microarrays, primary screen, biochemical, small-molecule microarray, 635/667 nm fluorescence (AID 1139); conditions: small-molecule microarray binding, fluorescence 635/667; higher = more signal
# [19] = system: wheat germ agglutinin (Triticum aestivum), Alexa647-labelled; test: wheat germ agglutinin binders on compound microarrays, profiling panel, artefact control for SMM control-protein annotation, biochemical, small-molecule microarray, 635/667 nm fluorescence (AID 1140); conditions: WGA-A647 binding, 635 nm fluorescence, higher = more signal;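 note: score merges 667 nm feature emission with signal to noise over triplicate slides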
# [20] = target: Luciferin 4-monooxygenase (Photinus pyralis) (UniProt P08659); test: firefly luciferase enzyme inhibitors, primary screen, biochemical, luminescence, purified enzyme, 2006 set (AID 1141); conditions: SteadyGlo luminescence, 30 min, higher = more signal, called active from +8 up or from −8 down;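 note: cell-free assay with purified firefly luciferase at 100 ng per well in PBS; test concentration not given here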
# Sequence of Luciferin 4-monooxygenase (Photinus pyralis) (P08659 whole entry, looked up): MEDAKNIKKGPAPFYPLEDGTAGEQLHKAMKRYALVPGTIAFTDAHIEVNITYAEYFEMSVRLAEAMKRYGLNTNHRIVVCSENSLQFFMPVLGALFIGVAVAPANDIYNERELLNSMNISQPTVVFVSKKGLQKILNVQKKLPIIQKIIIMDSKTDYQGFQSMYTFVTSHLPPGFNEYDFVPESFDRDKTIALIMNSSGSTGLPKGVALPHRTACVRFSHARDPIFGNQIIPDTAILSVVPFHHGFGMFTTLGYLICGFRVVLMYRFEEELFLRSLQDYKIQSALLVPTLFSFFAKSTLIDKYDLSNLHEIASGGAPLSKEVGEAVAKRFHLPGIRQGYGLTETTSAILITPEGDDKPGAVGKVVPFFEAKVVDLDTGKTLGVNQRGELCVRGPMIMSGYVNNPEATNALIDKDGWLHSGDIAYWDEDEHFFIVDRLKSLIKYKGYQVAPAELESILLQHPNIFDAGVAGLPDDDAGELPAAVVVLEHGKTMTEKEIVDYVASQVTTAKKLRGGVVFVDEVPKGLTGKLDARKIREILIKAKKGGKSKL
SMILES,composite z-score [1],composite Z-score [2],composite z-score [3],composite z-score [4],composite z-score [5],composite z-score [6],composite z-score [7],composite z-score [8],composite z-score [9],composite z-score [10],composite z-score [11],composite z-score [12],composite z-score [13],composite z-score [14],composite z-score [15],composite z-score [16],z-score [17],composite z-score [18],composite z-score [19],z-score [20]
CCOC(=O)C[C@H]1[C@H](OC(=O)c2ccccc2-c2ccccc2)[C@@H](NC(=O)c2ccccc2)c2cc(OCCCO)ccc2N1C(=O)Cc1ccc(OC)cc1,-0.261,-0.0282 (inactive),-0.0055,0.669,-0.0956,0.428,0.368,-0.0802,0.0666,0.588,-0.277,-0.64,0.0427,0.66,-0.0263,-0.188,0.322,-0.018,0.564,0.897 (inactive)
CCCNC(=O)[C@@H]1c2ccccc2C(=O)N(CC23CC4CC(CC(C4)C2)C3)[C@H]1c1ccc(CO)cc1,0.472,0.39 (inactive),0.0702,0.0521,0.395,1.98,0.12,1.29,0.781,1.09,0.618,1.23,0.734,0.957,1.34,0.871,-1.17,0.798,0.562,0.411 (inactive)
CC(C)C(CO)N1C(=O)[C@@H]2[C@H]3C(=O)OCC=C[C@H]3OC23C=CCN(CCN2CCOCC2)C(=O)[C@@H]13 (stereo not given in full),-0.36,-0.0157 (inactive),-0.125,-0.164,-0.111,-0.332,-0.0765,0.0784,0.446,0.166,0.108,-0.438,-0.403,0.0835,0.418,-0.328,-0.0537,0.817,-0.467,-0.233 (inactive)
CC(C)[Si](C#C[Si](C(C)C)(C(C)C)C(C)C)(O[C@H](C)c1cn(Cc2cccc(Cl)c2)nn1)C(C)C,0.811,-0.596 (inactive),-0.0647,-0.147,0.554,0.842,-0.34,1.28,0.226,0.8,0.604,1.11,0.586,0.715,0.396,0.67,2.01,0.714,1.17,-1.11 (inactive)
